Inconclusive results are not listed. Entries that show only a call come without a potency. Unmarked numbers belong to inactive results. Calls of active or inactive are those of the source. Calls come from the whole dose curve; as a rule, active = well fitted curve in the direction sought with a large enough effect; inconclusive = small, poorly fitted or top-dose-only effect, or another doubt; inactive = no such curve, though single readings can be large; an effect the other way counts as inactive or inconclusive.
How the values were obtained:
[1] = HEK-293 Cancer Cell Toxicity qHTS against the NCATS CANVASS Library (AID 1347355); note: nearly all actives have a fitted effect of over 65% in size
Summary of the method: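 Toxicity was measured as CellTiter-Glo luminescence after 72 h exposure to an 11-point compound series. Compound was added to 1000 cells/well 4 h after seeding.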

[2] = test system: NAD(P)H diaphorase (Clostridium kluyveri); test: Diaphorse counterscreen qHTS: Assay Interference Panel against the NCATS CANVASS Library (AID 1347362)
Summary of the method: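 Clostridium kluyveri diaphorase in PBS + 0.01% Tween-20 preincubated 15 min with compounds. Resazurin and NADH then added for 5 min at room temperature in the dark; resorufin fluorescence read (ex 525, em 598).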

[3] = KB-8-5-11 Cancer Cell Toxicity qHTS against the NCATS CANVASS Library (AID 1347364); note: nearly all actives have a fitted effect of over 75% in size
Summary of the method: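 Viability read as CellTiter-Glo luminescence after 72 h at 37 °C, 5% CO2. 11-point compound series on 500 KB-8-5-11 cells/well in DMEM/10% FBS. Follow-up plating included 1 uM tariquidar in the medium.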

[4] = KB-3-1 Cancer Cell Toxicity qHTS against the NCATS CANVASS Library (AID 1347366); note: nearly all actives have a fitted effect of over 75% in size
Summary of the method: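 Luminescence from CellTiter-Glo (10 min, room temperature) measured KB-3-1 viability after 72 hr compound exposure at 37C. Cells were seeded at 500/well and tested in an 11-point series.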

[5] = qHTS for Hypoxia signaling pathway (HIF-1) antagonists against the NCATS CANVASS Library (AID 1347374); note: nearly all actives have a fitted effect of over 60% in size
Summary of the method: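 Antagonism scored as loss of CoCl2-driven (60 uM stock added) HRE beta-lactamase signal, read by CCF4 FRET at 460/530 nm. Compounds were tested in an 11-point series on ME-180 reporter cells for 17 hrs at 37C, with parallel CellTiter-Glo cytotoxicity.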

[6] = qHTS for Inflammasome Signaling Inhibitors: IL-1-beta AlphaLISA screen against the NCATS CANVASS Library (AID 1347379);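 note: human THP-1 cells primed with LPS then triggered with ATP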;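 for potency: secreted IL-1B measured as AlphaLISA emission at 615 nm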
Summary of the method: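 Secreted IL-1B from human THP-1 cells quantified by AlphaLISA 16 hr after compound addition (final up to 57.5 uM). A 1 hr compound pretreatment preceded inflammasome activation with 250 ng/mL LPS plus 1.25 mM ATP (final).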

[7] = qHTS assay for small molecule disruptors of mitochondrial membrane potential screened against the NCATS CANVASS Library (AID 1347389); note: nearly all actives have a fitted effect of over 60% in size
Summary of the method: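 Mitochondrial membrane potential in HepG2: 1 h compound treatment (11-point concentration series), 30 min m-MPI dye at 37C, then dual fluorescence of J-aggregates (ex 540/em 590) and monomers (ex 490/em 535); lower red/green ratio indicates depolarization.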

[8] = qHTS for inhibitors of Wild type Zika virus screened against the NCATS CANVASS Library (AID 1347396)
Summary of the method: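 Using ATP-based luminescence (CellTiter Glo), this screen scores rescue of Vero 766 cells from wild-type Zika killing at 72 h post-infection. Compounds are tested in a concentration series.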

[9] = Viability qHTS for inhibitors of the SERCaMP assay screened against the NCATS CANVASS Library (AID 1347400); note: nearly all actives have a fitted effect of over 70% in size
Summary of the method: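 CellTiter-Glo luminescence measured cytotoxicity after 48 h at 37C of compound treatment (11-point series). Cells were SH-SY5Y-GLuc SERCaMP MJH297 derivatives, seeded at 1000 per well 4 h beforehand.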
Potency is the fitted concentration of half-maximal effect.

Compound	Potency [1]	Potency [2]	Potency [3]	Potency [4]	Potency [5]	Potency [6]	Potency [7]	Potency [8]	Potency [9]
C/C=C1/CN2CC[C@@]34c5ccccc5N(C)[C@@H]3[C@@H]2C[C@@H]1[C@H]4C(=O)OC	inactive	inactive	inactive	inactive	inactive	inactive	inactive	inactive	inactive
C=CC(C)(C)[C@@]12C[C@H]3C(=O)N/C(=C/c4cnc[nH]4)C(=O)N3[C@@H]1Nc1ccccc12	–	inactive	inactive	inactive	inactive	inactive	inactive	inactive	inactive
C=C[C@H]1CN2CCc3c([nH]c4cccc(OC)c34)[C@@H]2C[C@@H]1/C(=C\OC)C(=O)OC	18.7 µM (active)	inactive	inactive	–	inactive	inactive	–	inactive	inactive
O[C@H]1C=C[C@@]23CCN(Cc4cc5c(cc42)OCO5)[C@@H]3C1	inactive	inactive	inactive	inactive	inactive	inactive	inactive	inactive	inactive
CO[C@@H](/C=C/CC/C=C/C(=O)O)[C@@H](O)[C@H](C)/C=C(\C)[C@H](O)[C@H](C)C(=O)CCCC1CC(=O)NC(=O)C1	inactive	inactive	inactive	inactive	inactive	inactive	inactive	inactive	inactive
C1=C2CCCN[C@H]2C2CC1[C@H]1CCCCN1C2 (stereo partly drawn)	inactive	inactive	inactive	inactive	inactive	inactive	inactive	inactive	–
CO[C@H]([C@@H](C)[C@H]1O[C@]1(C)C[C@H](C)/C=C/C=C(\C)[C@H]1O[C@@H](CC(=O)O)CC[C@@H]1C)[C@@H](C)O	0.0209 µM (active)	inactive	0.0264 µM (active)	0.0264 µM (active)	–	0.0385 µM (active)	inactive	–	0.048 µM (active)
C/C=C1/CN2CC[C@]34C(=C(C(=O)OC)[C@H]1C[C@H]23)Nc1ccccc14	inactive	inactive	–	inactive	inactive	–	inactive	inactive	–
COC1C(O)C(C)OC(OC2C(Oc3cccc4c(O)c5c(=O)oc6ccc(C)c7c(=O)oc(c34)c5c67)OC(C)C(O)C2O)C1O (stereo not drawn)	14.8 µM (active)	–	–	–	–	27.3 µM (active)	–	inactive	34 µM (active)
CO[C@@]12c3c(C)cc(O)c4c(=O)occ(c34)C(=O)[C@@H]1[C@]13COC(=O)c4c(O)cc(C)c(c41)C(=O)[C@H]2[C@@H]3OC(C)=O	inactive	–	inactive	inactive	inactive	inactive	16.6 µM (active)	inactive	inactive
COC1=C(C2=C(OC)C(=O)c3cc4c(c(O)c3C2=O)C(=O)O[C@H](C)C4)C(=O)c2c(cc3c(c2O)C(=O)O[C@H](C)C3)C1=O	inactive	1.45 µM (active)	inactive	inactive	–	–	–	inactive	inactive
CC[C@H]1CN2CCc3c([nH]c4cccc(OC)c34)[C@@H]2C[C@@H]1/C(=C\OC)C(=O)OC	23.5 µM (active)	inactive	inactive	inactive	inactive	inactive	–	inactive	inactive
CCC(=O)N[C@@H](C[C@H](C)C(Cl)(Cl)Cl)C(=O)N1C(=O)C=C(OC)[C@@H]1C[C@H](C)C(Cl)Cl	inactive	inactive	–	inactive	inactive	inactive	–	inactive	inactive
CC[C@@H]1CN2CCC3(Nc4cccc(OC)c4C3=O)[C@@H]2C[C@@H]1/C(=C\OC)C(=O)OC (stereo partly drawn)	inactive	inactive	inactive	inactive	inactive	inactive	inactive	inactive	inactive
C/C(=C\[C@H](C)C(=O)C[C@H](O)CC1CC(=O)NC(=O)C1)[C@@H]1OC(=O)/C=C/CC/C=C/C=C/[C@@H]1C	0.148 µM (active)	–	2.35 µM (active)	1.48 µM (active)	0.0375 µM (active)	2.43 µM (active)	inactive	inactive	0.538 µM (active)
C=C(C)[C@H]1C(=O)c2c3c(cc4c5c(n1c24)[C@@]1(C)[C@@H](CC[C@H]2[C@](C)(/C=C/C=C(\C)C(=O)O)[C@@H](O)CC[C@@]21C)C5)C1=CC(C)(C)OC(C)(C)[C@H]1[C@@H]3O	–	–	–	16.6 µM (active)	6.66 µM (active)	inactive	16.6 µM (active)	–	–
C/C=C/[C@@H]1[C@H]2C[C@@H](C)CC[C@@H]2C(C)=C[C@H]1C(=O)c1c(O)c(-c2ccc(O)cc2)c[nH]c1=O	–	inactive	20.9 µM (active)	18.7 µM (active)	23.6 µM (active)	inactive	14.8 µM (active)	–	inactive
CC[C@@H]1CN2CCc3c([nH]c4cccc(OC)c34)[C@@H]2C[C@@H]1/C(=C\OC)C(=O)OC	18.7 µM (active)	inactive	–	–	inactive	–	4.67 µM (active)	inactive	inactive
CCCCC1CC[C@H]2CCCC(CCC)N12 (stereo partly drawn)	inactive	inactive	inactive	inactive	inactive	inactive	inactive	inactive	inactive
C[C@]12CC(O)C3[C@@H](CCC4C[C@@H](O)CC[C@@]43CO)[C@@]1(O)CC[C@@H]2C1=CC(=O)OC1 (stereo partly drawn)	13.2 µM (active)	inactive	18.7 µM (active)	26.4 µM (active)	9.41 µM (active)	–	inactive	inactive	13.5 µM (active)
C[C@]12CC(O)C3[C@@H](CC[C@@H]4C[C@@H](O)CC[C@]34CO)[C@@]1(O)CC[C@@H]2C1=CC(=O)OC1 (stereo partly drawn)	3.72 µM (active)	inactive	5.9 µM (active)	9.35 µM (active)	2.98 µM (active)	12.2 µM (active)	inactive	inactive	7.6 µM (active)
CO[C@H]1[C@H](O[C@H]2CC[C@]3(C=O)[C@H]4CC[C@]5(C)[C@@H](C6=CC(=O)OC6)CC[C@]5(O)[C@@H]4CC[C@]3(O)C2)O[C@H](C)[C@H](O)[C@@H]1OC	0.105 µM (active)	inactive	0.132 µM (active)	0.235 µM (active)	0.0838 µM (active)	0.685 µM (active)	inactive	inactive	0.303 µM (active)
C[N+](C)(C)CCc1c[nH]c2ccccc12	inactive	inactive	inactive	inactive	inactive	inactive	inactive	inactive	inactive
CC(C)CC1C(=O)O[C@H](C(C)C)C(=O)N(C)C(CC(C)C)C(=O)O[C@@H](C(C)C)C(=O)N(C)C(CC(C)C)C(=O)O[C@H](C(C)C)C(=O)N(C)C(CC(C)C)C(=O)O[C@@H](C(C)C)C(=O)N1C (stereo partly drawn)	2.35 µM (active)	–	9.35 µM (active)	9.35 µM (active)	–	inactive	7.41 µM (active)	14.7 µM (active)	42.8 µM (active)
CCCC[C@@H](C)/C=C1/CN2CCC[C@H]2[C@@](C)(O)[C@@H]1O	inactive	inactive	inactive	inactive	inactive	inactive	inactive	inactive	inactive
C=C[C@]12C=CCN3CC[C@@]4(c5ccccc5NC(=O)[C@@H]4C1)[C@@H]32	inactive	inactive	inactive	inactive	inactive	inactive	inactive	inactive	inactive
CCCC[C@@H]1CC[C@H]2CCCC(CCCO)N12 (stereo partly drawn)	inactive	inactive	inactive	inactive	inactive	inactive	inactive	inactive	inactive
C/C=C(\C)C(=O)O[C@@H]1[C@@H](O)[C@@H]2O[C@H]3[C@H](O[C@@H](CCCCC)CCCCCCC(=O)CCC(=O)OC[C@@H](O2)[C@H]1OC(=O)/C=C/c1ccccc1)O[C@H](C)[C@H](OC(C)=O)[C@@H]3O	0.118 µM (active)	inactive	1.48 µM (active)	0.118 µM (active)	–	–	16.6 µM (active)	inactive	–
C/C=C1/CN2C3CC1C1=CCC(=O)N4c5ccccc5[C@@]3(C[C@@H]2C2=C[C@H]3C5CC6N(CC[C@@]67c6ccccc6N(C2=O)[C@@H]37)C/C5=C/C)[C@H]14 (stereo partly drawn)	7.43 µM (active)	inactive	16.6 µM (active)	–	–	21.7 µM (active)	inactive	–	42.8 µM (active)
C[C@]12CCC3[C@@H](CC[C@@H]4C[C@@H](O)CC[C@]34CO)[C@@]1(O)CC[C@@H]2C1=CC(=O)OC1 (stereo partly drawn)	1.87 µM (active)	inactive	0.935 µM (active)	1.32 µM (active)	0.941 µM (active)	1.93 µM (active)	–	inactive	1.91 µM (active)

From PubChem BioAssay (NCATS)
